Only some compounds are listed: those with a hit (about 14% of all), similar ones and a draw of the others.
FBPA Giardia inh: qHTS Assay for Inhibitors of Fructose-1,6-bisphosphate Aldolase from Giardia Lamblia. 290,000 tested, 0.71% active. purified Giardia FBPA. Potency, µM (top dose mostly 59.6 µM), for inactives: at the top dose activity, negative = inhibition, hits mostly inhibitors. AID 2451, 2010; note: potency is the fitted concentration of half-maximal effect; % is set by controls: 0 for no effect and ±100 for the full control effect; nearly all actives have a fitted effect of over 55% in size
Target sequence (A8B2U2 whole entry, looked up): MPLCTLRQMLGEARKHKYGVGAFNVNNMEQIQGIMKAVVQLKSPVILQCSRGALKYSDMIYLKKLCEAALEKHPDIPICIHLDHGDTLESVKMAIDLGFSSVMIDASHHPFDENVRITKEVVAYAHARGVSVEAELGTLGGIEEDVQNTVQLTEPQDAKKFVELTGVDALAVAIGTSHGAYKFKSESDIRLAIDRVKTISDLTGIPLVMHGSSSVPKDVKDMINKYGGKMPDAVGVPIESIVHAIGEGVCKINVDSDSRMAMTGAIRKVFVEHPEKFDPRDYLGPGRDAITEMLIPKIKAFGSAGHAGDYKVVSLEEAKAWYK
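40 nM FBPA preincubated 10 min at RT with compound (up to 57.5 uM final), then substrate plus GAPDH/TPI/NAD/arsenate coupling and diaphorase/resazurin added. Fluorescence read after 20 min at RT, 525/598 nm.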
NS1 function inh: qHTS Assay for Inhibitors of Influenza NS1 Protein Function | Potency, µM (doses to about 46.1 µM), for the others: at the top dose activity, positive = more growth | 270,000 tested, 0.4% active | AID 2326, 2010; calls by dose curve; note: potency is the fitted concentration of half-maximal effect; actives are rising curves; nearly all actives have a fitted effect of over 50% in size
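Growth recovery, yeast-based: influenza A NS1 expressed in S. cerevisiae causes slow growth, and suppressors are detected by OD600. The parent strain without NS1 is used as positive control.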
Cycloheximide cs: Cycloheximide Counterscreen for Small Molecule Inhibitors of Shiga Toxin. cell reporter, cycloheximide protein synthesis inhibition counterscreen. max response, %. 300,000 tested, 12% active; in the data active = max response mostly above about 13%, no sharp cut-off; inactive = mostly below about 14%; note: read at 38.3 µM for the half of the compounds with a filed dose; 0% is about no effect
LmPK inh: qHTS Assay for Inhibitors of Leishmania Mexicana Pyruvate Kinase (LmPK); Potency, µM (highest dose often 57.5 µM), for inactives: at the top dose activity change, negative = inhibition, most hits filed as inhibitors; 290,000 tested, 0.37% active; purified LmPK, Kinase-Glo ATP luminescence, 1 h; Q27686; AID 1721, 2009; note: potency is the fitted concentration of half-maximal effect; % is set by controls: 0 for no effect and ±100 for the full control effect
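qHTS format; LmPK 0.1 nM; substrates PEP 0.5 mM and ADP 0.1 mM. One-hour room-temperature incubation, then coupled luciferase luminescence; 0.5 nM enzyme wells mark activation.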
Shiga toxin inh: A qHTS for Small Molecule Inhibitors of Shiga Toxin; 290,000 tested, 9.2% active; Vero cells, Shiga toxin protein synthesis inhibition reporter; inhibition, % at 38.7 µM; in the data active = inhibition mostly above about 28%, no sharp cut-off; inactive = mostly below about 43%; note: 0% is about no effect
* hit, by the source's call; u = inconclusive; x = not tested or not shown; + = active, no number; [ ] = dose if it differs, or a comment. Unless noted, calls come from the whole dose curve; as a rule, active = well fitted curve in the direction sought with a large enough effect; inconclusive = small, poorly fitted or top-dose-only effect, or another doubt; inactive = no such curve, though single readings can be large; an effect the other way counts as inactive or inconclusive.

SMILES | FBPA Giardia inh | NS1 function inh | Cycloheximide cs | LmPK inh | Shiga toxin inh
Cc1cc(Br)ccc1NC(=O)CSc1nnc(CN2CCOCC2)n1C | -25.0% | -7.0% | -2.8 | 0.0% | -13.9
O=Cc1ccc(OC2C=CC(C#Cc3ccccc3)OC2CO)cc1 (stereo not drawn) | -6.6%[12.9 µM] | x | x | x | x
COc1ccc(/C=N/NC(=O)CCCCCNC(=O)c2ccccc2)cc1 | 0.6% | -7.5% | -1.1 | -4.3% | -15.0
CCn1ncc([N+](=O)[O-])c1C(=O)n1nc(C)cc1C | 8.2% | 1.1% | 45.4* | -0.8% | 111.5*
N#Cc1cncc(-c2ccc3c(c2)OCCOCCOCCOCCOCCO3)n1 | -6.3% | 3.5% | 1.7 | 3.1% | -1.3
CCOC(=O)C1(Cc2cccc(OC)c2)CCN(Cc2cccnc2)CC1 | 1.7% | -6.1% | 34.8* | 1.3% | 99.3*
Cc1cccc(/C=C2\CCC(C3CCCC3)C2=O)c1 (stereo not drawn) | -1.2% | -2.8% | 14.8* | -0.3% | 13.6
COc1cc2c(cc1NC(=O)c1ccncc1)oc1ccccc12 | -0.8% | -110.4% | 15.3 | 11.8% | 36.3
COc1ccc(Cn2c(O)c(/C=N/NC(=O)c3ccncc3)c(=O)[nH]c2=O)cc1 | 29.9% | -6.4% | -3.0 | 5.3% | -6.1
COc1ccc2c(CC(=O)NCc3cccs3)coc2c1 | 2.6% | -7.0% | 16.5 | 0.4% | 34.6
CCOc1ccc(N=C2NC(=O)S/C2=C\c2ccc(N(C)C)cc2)cc1 | -1.6% | -29.8% | 21.6* | -9.9% | 59.2*
COc1ccc(C[C@@H](NS(=O)(=O)c2ccc(C(=O)O)cc2)C(=O)O)cc1 | 2.4% | x | 10.0 | x | -10.2
COc1ccc(-c2nnc(Nc3nc4c(OC)cccc4s3)o2)c(OC)c1 | -4.3% | -16.7% | 18.0* | 0.6% | 42.9*
O=C(CCc1nc(-c2ccccc2)no1)N1CCCC1 | 3.0% | 1.1% | 14.2 | -0.9% | 21.0
CCOC(=O)c1cnc2ccc(C)cc2c1Sc1ccc(F)cc1 | -14.0% | 5.8% | 43.0* | -5.2% | 67.2*
COc1cc(C2C(=O)c3ccccc3C2=O)ccc1O | -12.9% | -3.3% | 59.1* | -1.9% | x
Cc1csc(-c2cccnc2)n1 | 6.2% | -9.8% | -2.4 | -3.0% | 11.8
Oc1ccc(/C=N/N(c2ccccc2)c2ccccc2)c(O)c1O | x | 9.8% | -2.6 | -4.8% | 14.6
CCn1c(C)c(/C=N/Nc2nc3ccccc3s2)c2ccccc21 | x | 8.7% | 61.3* | -0.4% | 104.7*
NNc1nc2c(F)cccc2s1 | -13.0% | -1.3% | 84.2* | -8.9% | 77.4*
COc1ccc(/C=C2\CCC(C3CCCC3)C2=O)c(OC)c1OC (stereo not drawn) | -6.5% | 5.2% | -2.1 | -0.8% | 3.0
Cc1c(C(=O)NN2CCOCC2)oc2ccccc12 | -1.4% | u | 11.5 | -3.5% | -20.8
CCOc1ccccc1N(CC(=O)NCc1ccc(OC)cc1)S(C)(=O)=O | 3.8% | 0.3% | -2.1 | 0.3% | 31.0
COCC(=O)Nc1nnc(C2CCCCC2)s1 | -3.7% | -7.0% | 20.2* | 0.1% | 53.3*
CCOc1ccccc1NC(=O)[C@@H](NC(=O)c1cccc(S(=O)(=O)N2CCOCC2)c1)C(C)C | -0.3% | 5.9% | 2.2 | 2.4% | 26.6
SMILES | FBPA Giardia inh | NS1 function inh | Cycloheximide cs | LmPK inh | Shiga toxin inh
CCCn1c(-c2ccc(F)cc2)nc2c(NC(C)CCCN(CC)CC)nc(C)nc21 (stereo not drawn) | 1.3% | x | x | x | x
CC(C)Cn1nnnc1S(=O)(=O)Cc1ccccc1 | 3.4% | x | x | x | x
COc1ccc(N=Cc2ccc[nH]2)cc1 | -12.6% | -47.9% | 1.6 | 9.5% | -7.0
COc1ccc(-c2c(O)c3c(OC)c4c(cc3oc2=O)OC(C)(C)C=C4)cc1 | 20.0% | x | x | x | x
CCOC(=O)c1ccc(NC(=O)C23CCC(C)(C(=O)O2)C3(C)C)cc1 (stereo not drawn) | 0.4% | -1.0% | 49.8* | 2.0% | 65.1*
CC(Cc1ccccn1)NC(=O)c1ccc(OC2CCN(Cc3ccccn3)CC2)cc1 (stereo not drawn) | x | -0.2% | 38.2* | -3.6% | 23.8*
COc1cc(/C=C2\CCn3c2nc2cc(C(=O)O)ccc2c3=O)ccc1OC(F)F | -27.6% | -0.8% | -1.8 | 0.8% | 1.4
COc1ccc(CC(=O)c2ccc(OC)c(OC)c2)cc1 | 0.3% | -6.6% | 23.2* | -6.4% | 130.0
CCOc1cc(/C=C2\NC(=S)N(c3c(C)n(C)n(-c4ccccc4)c3=O)C2=O)ccc1O | -27.4% | 14.6% | -0.9 | -1.9% | -8.0
COc1ccc(CNc2cccc3[nH]c(C(F)(F)F)nc23)cc1OC | u | u | -4.6 | 8.0% | -8.6
CCOC(=O)C(=O)Nc1nnc(C2CCCCC2)s1 | 3.1% | -56.8% | 7.6 | 4.3% | 13.5
C=CCN1CCc2cccc3c2[C@H]1Cc1ccc(O)c(O)c1-3 | u | 7.0% | 1.5 | 1.58µM* | -10.3
Cc1ccc2nc(-c3ccc(NC(=O)CSc4nccc(=O)[nH]4)cc3)sc2c1 | 5.8% | -1.0% | 36.8* | -2.2% | 117.4*
N/C(Cc1ccc([N+](=O)[O-])cc1)=N\OC(=O)c1ccccc1Br | -1.4% | -45.6% | -2.2 | 1.2% | 17.6
C[C@@H]([C@H](O)c1ccccc1)N(C)C(=S)Nc1ccccc1 | -12.9% | 9.7% | -1.5 | -0.3% | 19.8
N#Cc1c(-c2ccc(Cl)cc2)ccnc1N1CCOCC1 | 3.6% | x | 25.8* | 10.8% | 45.9*
O=C(NCCc1ccc2c(c1)OCCO2)c1cc(F)cc(F)c1 | 0.7% | 2.6% | 24.6* | -6.5% | 20.6*
Cc1cc(C)cc(C(=O)NC(=S)Nc2ccc3c(c2)OCCO3)c1 | -7.6% | 0.1% | 31.5* | -2.1% | 73.7*
O=C1c2ccccc2CN1CCNC(=S)NC1CCCCC1 | 4.2% | x | 30.9* | 10.3% | 45.3*
c1ccc(-c2csc(-c3ccncc3)n2)cc1 | 4.4% | -10.6% | 30.7* | -6.0% | 55.0*
Oc1c(/C=N/c2ccccn2)sc2ccccc12 | -9.5% | -71.0% | 40.1* | 6.31µM* | 61.4*
Cc1ccnc(NC(=O)c2cccc(OC(F)F)c2)n1 | 3.0% | 8.5% | 20.2 | 3.2% | 69.1*
O=c1ccn(-c2cccc(C(F)(F)F)c2)nc1-c1ccn(-c2ccccc2F)n1 | 15.8µM* | 2.1% | -5.1 | 7.9% | -16.4
CN(C)c1ccc(/C=C/c2cc[n+](C)c3ccccc23)cc1 | u | -58.9% | 26.7* | u | 25.0
